# Results reported in ChEMBL document CHEMBL2218924, “A broad activity screen in support of a chemogenomic map for kinase signalling research and drug discovery” (Biochem J, 2013).
# Experiments:
# [1] = target: T1, Ephrin type-B receptor 1 (Homo sapiens) (UniProt P54762); conditions: at 10 µM
# T1 sequence (whole entry): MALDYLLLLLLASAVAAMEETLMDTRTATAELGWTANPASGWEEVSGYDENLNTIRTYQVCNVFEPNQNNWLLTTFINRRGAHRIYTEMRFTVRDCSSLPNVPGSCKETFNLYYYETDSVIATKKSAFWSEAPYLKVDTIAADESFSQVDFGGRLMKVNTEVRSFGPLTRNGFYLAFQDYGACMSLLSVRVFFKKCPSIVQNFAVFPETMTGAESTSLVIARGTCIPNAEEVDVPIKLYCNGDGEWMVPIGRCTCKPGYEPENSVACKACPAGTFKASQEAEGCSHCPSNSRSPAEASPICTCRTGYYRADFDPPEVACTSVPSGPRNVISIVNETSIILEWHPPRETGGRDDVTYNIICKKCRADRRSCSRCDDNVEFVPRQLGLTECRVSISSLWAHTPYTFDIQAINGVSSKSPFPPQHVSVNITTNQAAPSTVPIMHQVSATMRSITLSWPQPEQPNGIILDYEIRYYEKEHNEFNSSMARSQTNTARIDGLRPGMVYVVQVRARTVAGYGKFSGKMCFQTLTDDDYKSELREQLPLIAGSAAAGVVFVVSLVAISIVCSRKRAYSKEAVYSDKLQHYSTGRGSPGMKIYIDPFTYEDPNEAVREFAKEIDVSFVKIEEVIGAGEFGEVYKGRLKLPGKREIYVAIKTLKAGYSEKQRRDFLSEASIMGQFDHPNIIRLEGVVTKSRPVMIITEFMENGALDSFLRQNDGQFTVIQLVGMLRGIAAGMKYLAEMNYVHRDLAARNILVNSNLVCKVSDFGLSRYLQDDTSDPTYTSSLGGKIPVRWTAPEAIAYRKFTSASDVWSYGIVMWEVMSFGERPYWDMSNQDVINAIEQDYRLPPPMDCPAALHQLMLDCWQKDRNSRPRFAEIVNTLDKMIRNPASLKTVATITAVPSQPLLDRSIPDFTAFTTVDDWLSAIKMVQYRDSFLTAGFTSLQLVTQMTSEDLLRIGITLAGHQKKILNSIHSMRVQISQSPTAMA
# [2] = target: T2, Ephrin type-B receptor 2 (Homo sapiens) (UniProt P29323); conditions: at 1 µM
# T2 sequence (whole entry): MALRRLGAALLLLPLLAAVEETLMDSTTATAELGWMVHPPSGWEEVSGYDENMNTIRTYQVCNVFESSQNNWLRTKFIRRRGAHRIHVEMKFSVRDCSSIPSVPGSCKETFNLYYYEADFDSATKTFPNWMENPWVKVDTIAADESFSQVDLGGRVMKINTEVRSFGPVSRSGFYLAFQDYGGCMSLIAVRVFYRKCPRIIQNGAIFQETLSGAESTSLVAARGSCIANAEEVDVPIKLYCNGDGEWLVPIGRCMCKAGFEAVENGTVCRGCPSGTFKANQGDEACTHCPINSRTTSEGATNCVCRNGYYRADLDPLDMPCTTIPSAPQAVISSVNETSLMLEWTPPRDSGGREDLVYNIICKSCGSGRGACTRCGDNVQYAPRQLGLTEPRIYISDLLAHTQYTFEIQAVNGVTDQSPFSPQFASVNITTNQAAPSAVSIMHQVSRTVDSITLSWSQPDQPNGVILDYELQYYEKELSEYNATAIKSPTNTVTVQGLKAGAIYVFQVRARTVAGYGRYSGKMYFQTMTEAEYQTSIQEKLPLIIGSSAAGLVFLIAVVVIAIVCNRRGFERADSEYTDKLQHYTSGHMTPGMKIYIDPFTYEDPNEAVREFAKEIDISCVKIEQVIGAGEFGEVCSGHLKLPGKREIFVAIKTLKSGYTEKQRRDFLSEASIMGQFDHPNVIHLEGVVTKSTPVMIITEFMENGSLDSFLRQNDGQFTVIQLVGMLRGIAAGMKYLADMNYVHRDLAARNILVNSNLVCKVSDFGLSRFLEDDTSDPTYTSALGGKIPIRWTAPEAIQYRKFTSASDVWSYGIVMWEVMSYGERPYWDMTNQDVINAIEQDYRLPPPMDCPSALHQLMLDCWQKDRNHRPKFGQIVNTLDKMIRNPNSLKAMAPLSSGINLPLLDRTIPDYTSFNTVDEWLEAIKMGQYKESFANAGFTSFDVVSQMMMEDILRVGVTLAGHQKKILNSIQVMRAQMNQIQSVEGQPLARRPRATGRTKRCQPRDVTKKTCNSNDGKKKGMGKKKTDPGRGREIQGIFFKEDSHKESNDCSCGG
# [3] = target: T2, Ephrin type-B receptor 2 (Homo sapiens); conditions: at 10 µM
# [4] = target: T3, Ephrin type-B receptor 3 (Homo sapiens) (UniProt P54753); conditions: at 1 µM
# T3 sequence (whole entry): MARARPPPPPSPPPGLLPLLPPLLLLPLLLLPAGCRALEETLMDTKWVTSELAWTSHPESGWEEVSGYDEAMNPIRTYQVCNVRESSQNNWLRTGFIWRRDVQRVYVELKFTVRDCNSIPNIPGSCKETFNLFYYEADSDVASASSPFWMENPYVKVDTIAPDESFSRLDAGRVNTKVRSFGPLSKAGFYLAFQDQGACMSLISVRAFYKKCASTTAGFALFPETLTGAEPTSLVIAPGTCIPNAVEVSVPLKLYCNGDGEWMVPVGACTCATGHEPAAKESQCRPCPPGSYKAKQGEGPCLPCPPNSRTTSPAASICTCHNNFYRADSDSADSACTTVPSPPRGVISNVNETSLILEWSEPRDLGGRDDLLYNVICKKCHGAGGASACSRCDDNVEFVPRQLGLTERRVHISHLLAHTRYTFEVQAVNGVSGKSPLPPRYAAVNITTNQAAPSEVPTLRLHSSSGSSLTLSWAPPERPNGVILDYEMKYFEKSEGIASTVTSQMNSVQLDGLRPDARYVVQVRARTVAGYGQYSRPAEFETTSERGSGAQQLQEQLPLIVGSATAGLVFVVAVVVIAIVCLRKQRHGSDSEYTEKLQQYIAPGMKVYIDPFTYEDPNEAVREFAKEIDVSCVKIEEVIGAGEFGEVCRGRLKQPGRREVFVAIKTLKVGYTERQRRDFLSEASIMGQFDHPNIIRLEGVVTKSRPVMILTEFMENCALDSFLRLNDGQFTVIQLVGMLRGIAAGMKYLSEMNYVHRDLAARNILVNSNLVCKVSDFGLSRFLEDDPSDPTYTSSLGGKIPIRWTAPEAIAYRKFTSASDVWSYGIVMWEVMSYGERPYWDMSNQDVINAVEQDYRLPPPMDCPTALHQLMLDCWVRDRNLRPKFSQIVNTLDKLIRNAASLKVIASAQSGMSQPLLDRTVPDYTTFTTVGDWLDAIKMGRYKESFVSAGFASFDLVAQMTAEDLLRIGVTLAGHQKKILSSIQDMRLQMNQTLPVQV
# [5] = target: T3, Ephrin type-B receptor 3 (Homo sapiens); conditions: at 10 µM
# [6] = target: T4, Ephrin type-B receptor 4 (Homo sapiens) (UniProt P54760); conditions: at 1 µM
# T4 sequence (whole entry): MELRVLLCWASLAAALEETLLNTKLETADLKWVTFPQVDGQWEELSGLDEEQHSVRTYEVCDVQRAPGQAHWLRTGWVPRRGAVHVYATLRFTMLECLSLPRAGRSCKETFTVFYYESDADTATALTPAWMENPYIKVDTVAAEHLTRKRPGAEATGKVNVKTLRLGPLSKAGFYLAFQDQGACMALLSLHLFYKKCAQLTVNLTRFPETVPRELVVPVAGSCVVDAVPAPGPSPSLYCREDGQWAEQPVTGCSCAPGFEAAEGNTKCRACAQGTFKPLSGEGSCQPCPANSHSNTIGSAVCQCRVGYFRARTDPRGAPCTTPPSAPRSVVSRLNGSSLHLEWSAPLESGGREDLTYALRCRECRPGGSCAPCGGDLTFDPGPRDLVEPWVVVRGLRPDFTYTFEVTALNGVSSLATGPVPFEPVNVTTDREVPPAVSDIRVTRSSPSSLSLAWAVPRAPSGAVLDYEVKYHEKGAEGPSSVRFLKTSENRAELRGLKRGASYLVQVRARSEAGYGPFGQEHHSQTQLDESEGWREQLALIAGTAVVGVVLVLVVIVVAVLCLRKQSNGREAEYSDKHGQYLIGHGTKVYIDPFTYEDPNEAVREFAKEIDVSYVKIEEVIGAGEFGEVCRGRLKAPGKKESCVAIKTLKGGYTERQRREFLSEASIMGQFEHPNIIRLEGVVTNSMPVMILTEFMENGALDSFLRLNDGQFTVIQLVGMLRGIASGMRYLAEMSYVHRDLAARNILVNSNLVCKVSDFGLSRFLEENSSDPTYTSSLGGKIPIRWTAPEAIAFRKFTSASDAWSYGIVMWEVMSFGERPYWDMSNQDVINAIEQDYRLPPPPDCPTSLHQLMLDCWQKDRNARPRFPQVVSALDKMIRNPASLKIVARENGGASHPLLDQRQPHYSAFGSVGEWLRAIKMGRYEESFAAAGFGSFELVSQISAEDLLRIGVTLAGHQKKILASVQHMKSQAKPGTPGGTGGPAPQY
# [7] = target: T4, Ephrin type-B receptor 4 (Homo sapiens); conditions: at 10 µM
# [8] = target: Receptor tyrosine-protein kinase erbB-4 (Homo sapiens) (UniProt Q15303); conditions: at 1 µM
# [9] = target: Receptor tyrosine-protein kinase erbB-4 (Homo sapiens) (UniProt Q15303); conditions: at 10 µM
# [10] = target: Focal adhesion kinase 1 (Homo sapiens) (UniProt Q05397); conditions: at 1 µM
# Chain of Focal adhesion kinase 1 (Homo sapiens) (Q05397 2-1052 limits assumed): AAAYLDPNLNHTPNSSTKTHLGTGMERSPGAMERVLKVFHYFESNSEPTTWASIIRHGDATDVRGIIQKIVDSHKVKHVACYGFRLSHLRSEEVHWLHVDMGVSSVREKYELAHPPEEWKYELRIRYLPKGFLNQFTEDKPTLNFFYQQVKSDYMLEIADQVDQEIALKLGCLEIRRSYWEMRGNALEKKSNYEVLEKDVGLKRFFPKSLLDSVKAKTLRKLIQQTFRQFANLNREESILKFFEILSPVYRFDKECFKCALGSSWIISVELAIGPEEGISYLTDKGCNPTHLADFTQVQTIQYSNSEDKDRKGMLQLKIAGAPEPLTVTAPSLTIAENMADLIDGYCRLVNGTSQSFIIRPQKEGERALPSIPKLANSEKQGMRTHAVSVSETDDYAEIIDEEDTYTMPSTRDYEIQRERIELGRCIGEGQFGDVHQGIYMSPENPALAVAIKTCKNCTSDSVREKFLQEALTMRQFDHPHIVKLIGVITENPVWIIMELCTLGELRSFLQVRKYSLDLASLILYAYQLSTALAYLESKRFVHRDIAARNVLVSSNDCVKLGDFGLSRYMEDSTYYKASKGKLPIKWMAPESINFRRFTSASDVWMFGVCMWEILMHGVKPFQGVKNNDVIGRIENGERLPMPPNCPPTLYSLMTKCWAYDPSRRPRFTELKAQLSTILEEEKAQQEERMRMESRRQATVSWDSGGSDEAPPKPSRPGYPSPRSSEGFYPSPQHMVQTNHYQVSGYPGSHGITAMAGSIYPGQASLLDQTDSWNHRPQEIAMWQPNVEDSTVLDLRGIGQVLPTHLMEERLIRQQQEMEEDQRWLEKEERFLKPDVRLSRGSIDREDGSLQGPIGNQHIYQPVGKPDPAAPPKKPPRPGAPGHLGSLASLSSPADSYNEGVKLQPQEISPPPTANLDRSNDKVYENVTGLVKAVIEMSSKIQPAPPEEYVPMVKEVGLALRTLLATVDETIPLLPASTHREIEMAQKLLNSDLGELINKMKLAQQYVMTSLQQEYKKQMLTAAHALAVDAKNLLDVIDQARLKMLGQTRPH
# Chain of Receptor tyrosine-protein kinase erbB-4 (Homo sapiens) (Q15303 whole entry): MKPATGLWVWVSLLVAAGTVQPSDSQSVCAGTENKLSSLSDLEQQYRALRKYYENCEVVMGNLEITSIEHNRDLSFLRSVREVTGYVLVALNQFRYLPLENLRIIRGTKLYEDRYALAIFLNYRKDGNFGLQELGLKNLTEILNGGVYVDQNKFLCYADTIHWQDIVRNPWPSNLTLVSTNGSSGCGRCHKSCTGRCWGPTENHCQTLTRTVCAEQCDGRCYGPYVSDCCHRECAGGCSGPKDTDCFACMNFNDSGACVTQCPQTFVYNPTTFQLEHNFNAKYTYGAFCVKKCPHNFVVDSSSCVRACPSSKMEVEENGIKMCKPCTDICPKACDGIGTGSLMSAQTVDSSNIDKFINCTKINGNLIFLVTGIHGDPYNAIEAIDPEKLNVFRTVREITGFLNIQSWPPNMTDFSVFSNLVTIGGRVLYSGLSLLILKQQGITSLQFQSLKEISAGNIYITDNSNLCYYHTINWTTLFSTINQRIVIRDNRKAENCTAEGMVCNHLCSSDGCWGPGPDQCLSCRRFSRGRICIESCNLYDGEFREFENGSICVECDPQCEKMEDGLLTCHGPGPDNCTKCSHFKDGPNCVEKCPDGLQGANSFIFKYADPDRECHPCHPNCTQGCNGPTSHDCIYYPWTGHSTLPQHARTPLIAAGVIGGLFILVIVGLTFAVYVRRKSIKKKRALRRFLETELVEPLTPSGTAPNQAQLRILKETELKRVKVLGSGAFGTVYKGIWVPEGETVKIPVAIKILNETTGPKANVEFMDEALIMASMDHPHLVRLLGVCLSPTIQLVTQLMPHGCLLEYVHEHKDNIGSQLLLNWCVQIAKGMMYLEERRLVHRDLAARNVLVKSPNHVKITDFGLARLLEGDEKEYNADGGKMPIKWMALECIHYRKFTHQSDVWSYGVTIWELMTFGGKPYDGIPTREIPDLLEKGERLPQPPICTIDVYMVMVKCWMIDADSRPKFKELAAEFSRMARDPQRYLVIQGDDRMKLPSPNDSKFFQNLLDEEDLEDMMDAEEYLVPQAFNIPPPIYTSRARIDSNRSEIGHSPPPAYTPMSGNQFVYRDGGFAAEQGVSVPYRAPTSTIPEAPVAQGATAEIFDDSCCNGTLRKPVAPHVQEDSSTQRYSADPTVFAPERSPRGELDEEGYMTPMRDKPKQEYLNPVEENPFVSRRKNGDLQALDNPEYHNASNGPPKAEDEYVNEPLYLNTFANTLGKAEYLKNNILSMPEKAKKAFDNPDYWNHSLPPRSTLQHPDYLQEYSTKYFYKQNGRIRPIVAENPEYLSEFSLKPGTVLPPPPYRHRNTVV
structure (smiles),measurement,setting,value
CNc1cc2c(Nc3cccc(Br)c3)ncnc2cn1,residual activity,[1],62%
same,residual activity,[2],94%
same,residual activity,[3],62%
same,residual activity,[4],95% (inactive)
same,residual activity,[5],120%
same,residual activity,[6],63%
same,residual activity,[7],13%
same,residual activity,[8],42%
same,residual activity,[9],31%
same,residual activity,[10],107%
